# Screening data (PubChem BioAssay)
# Hits are enriched below; roughly 11% of the tested compounds scored in any of these assays.
# PNC assembly inh = perinucleolar compartment assembly inhibition. PC3M PTB-GFP, PNC prevalence imaging, 16 h; stronger effect = lower value. activity change (PNC), negative = inhibition, % at 10 µM. 140,000 compounds, 3.1% hits. AID 2417;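 active means readout at or below -70, meaning at least 70% loss of cells showing the perinucleolar compartment, a nuclear body marking cancer cells; inconclusive means readout between -30 and a set limit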;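 further: plate controls were DMSO wells for no effect and camptothecin positive control wells for full effect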
#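 Read-out is percentage of cells bearing a perinucleolar compartment, from automated 20x imaging of fixed, Hoechst-stained PC3M PTB-GFP cells. Cells were seeded 4 h, then exposed 16 h to compound (23 nl of library stock) in duplicate plates.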
# IMPase Li inh = cell-permeable IMPase inhibitors with lithium potentiation. CHO-M1 cells, IP1 TR-FRET (IP-One), carbachol + lithium. Potency, µM (highest dose often 59.4 µM), for inactives: at the top dose activity, negative = IMPase inhibition, usual class: inhibitors. 210,000 compounds, 0.35% hits; active means well fitted inhibition curve with a large enough effect; inconclusive means small, poorly fitted or top-dose-only effect; inactive means no such curve, though single readings can be large or run the other way;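 further: IP1 builds up when IMPase is blocked and the TR-FRET signal falls; potency means the concentration at half of the fitted maximal effect; plate controls were basal vehicle for no effect and high inhibitor control for full effect; nearly all actives have a fitted effect of over 50% in size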
#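 Readout is a homogeneous TR-FRET IP1 immunoassay (Ex 320, Em 665 and 620), where raised cytosolic IP1 lowers signal. Cells were CHO-M1 treated 30 min at 37C with test compounds plus a little lithium; AC50 values came from Hill-equation fitting.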
# ALDH1A1 inh = inhibitors of human aldehyde dehydrogenase 1A1; P00352; Purified ALDH1A1, NADH fluorescence, propionaldehyde substrate; Potency, µM (highest dose often 75.3 µM), for the others: at the highest dose activity, negative = inhibition, actives largely listed as inhibitors; 220,000 compounds, 7.3% hits;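 further: potency means the concentration at half of the fitted maximal effect; plate controls were no enzyme wells and a reference inhibitor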
# Target sequence (P00352 whole entry, looked up): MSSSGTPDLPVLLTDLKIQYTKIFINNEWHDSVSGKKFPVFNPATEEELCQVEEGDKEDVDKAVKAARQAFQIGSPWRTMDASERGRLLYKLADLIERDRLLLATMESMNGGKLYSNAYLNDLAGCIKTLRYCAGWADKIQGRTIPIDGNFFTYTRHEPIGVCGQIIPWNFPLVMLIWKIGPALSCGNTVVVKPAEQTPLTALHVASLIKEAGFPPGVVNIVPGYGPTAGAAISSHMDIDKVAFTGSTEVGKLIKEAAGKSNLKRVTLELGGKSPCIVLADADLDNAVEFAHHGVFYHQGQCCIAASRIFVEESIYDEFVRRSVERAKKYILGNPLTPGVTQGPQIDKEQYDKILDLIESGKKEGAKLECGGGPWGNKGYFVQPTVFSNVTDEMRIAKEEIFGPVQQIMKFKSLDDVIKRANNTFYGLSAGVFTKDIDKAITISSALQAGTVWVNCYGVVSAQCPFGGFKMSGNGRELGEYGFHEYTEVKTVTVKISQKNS
# HPGD inh = blocks human HPGD enzyme activity; P15428; purified HPGD, NADH fluorescence kinetic, PGE2 substrate; Potency, µM, without a hit: top-dose activity change, negative = inhibition, hits mostly inhibitors; 150,000 compounds, 4.3% hits; further: potency means the concentration at half of the fitted maximal effect
#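 NADH formation kinetics: reaction with 30 uM PGE2 and 1 mM NAD+ (final), 20 nM enzyme, Tris-HCl pH 8 with Tween 20, after 15 min compound preincubation at room temperature. Fluorescence change, last versus first of five reads.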
# IMPase cell inh = membrane-permeable compound that blocks inositol monophosphatase; CHO-M1 cells, IP1 accumulation, HTRF TR-FRET ratio; inhibition (IP1 accumulation), % at 46.1 µM; 120,000 tested, under 10 active; active means well fitted curve in the direction sought with a large enough effect in the signal ratio, not every such curve was filed as active; inconclusive means small, poorly fitted or top-dose-only effect, or a change in a side signal; inactive means no such curve, though single readings can be large or run the other way; the % refers to the signal ratio;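 further: cells stimulated with carbachol in lithium chloride buffer; plate controls were DMSO basal wells for no effect and reference inhibitor wells for full effect; higher means more IMPase inhibition seen as more IP1 and lower FRET ratio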
# Target sequence (P97697 whole entry, looked up): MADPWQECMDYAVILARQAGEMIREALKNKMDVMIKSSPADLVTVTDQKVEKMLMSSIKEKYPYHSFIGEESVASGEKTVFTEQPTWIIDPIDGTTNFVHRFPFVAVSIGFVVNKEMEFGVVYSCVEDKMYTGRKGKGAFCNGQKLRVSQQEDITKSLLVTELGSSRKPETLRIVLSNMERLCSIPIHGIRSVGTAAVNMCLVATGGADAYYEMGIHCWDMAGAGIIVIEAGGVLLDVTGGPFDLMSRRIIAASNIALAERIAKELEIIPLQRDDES
#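 CHO-M1 cells (CHO stably expressing M1 receptor), compound up to 46 uM final, stimulated with carbachol (50 uM as added) in buffer with 50mM LiCl, pH 7.4, 30 min at 37C. Cytosolic IP1 read by TR-FRET; AC50 from Hill fits.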
# Starred values were filed as active, the others as inactive; ? = inconclusive; . = not tested or not shown; [ ] = dose if it differs, or a comment. Unless noted, the call rests on the fitted dose curve; in most records, active means well fitted inhibition curve with a large enough effect (not every such curve was filed as active); inconclusive means small, poorly fitted or top-dose-only effect, or another doubt; inactive means no such curve, though single readings can be large or run the other way. Unless noted, on the % scale 0 is the no-effect control and ±100 the full control effect.
SMILES,PNC assembly inh,IMPase Li inh,ALDH1A1 inh,HPGD inh,IMPase cell inh
Cc1sc2ncnc(SCC(=O)NCC(C)C)c2c1C,26.8,8.5%[38.3 µM],-1.7%,15.8µM*,2.0
Cc1ccc(-c2nnc(N3CCCCC3)c3ccccc23)cc1S(=O)(=O)N1CCN(C)CC1,62.7,-8.4%[38.3 µM],6.0%,-16.2%,3.8
O=C(c1cccs1)c1no[n+]([O-])c1C(=O)c1cccs1,11.9,17.4%[38.3 µM],0.282µM*,12.6µM*,-5.9
CC1Cc2cc(/C(O)=C3/C(=O)C(=O)N(CCN4CCOCC4)C3c3cccc(Cl)c3)ccc2O1 (configuration not stated),?,6.31µM*,11.2µM*,28.2µM*,?
Cc1c(C(=O)N2CCN(CCc3ccccc3)CC2)oc2ccccc12,?,65.2%[38.3 µM],14.1µM*,-4.3%,-2.8
CCN(CC)S(=O)(=O)c1cc(NC(=O)CSc2nc3c(cc2C#N)C(=O)CC(C)(C)C3)ccc1C,-96.0*,-16.3%,?,-6.8%,.
O=C(NC[C@H]1CCCCN1)c1cc(OCC(F)(F)F)ccc1OCC(F)(F)F,.,2.2%,-1.4%,-4.5%,-5.1
Cc1ccc(-c2nc3ccccn3c2NC(=O)c2ccco2)cc1,-20.2,8.9%,?,1.7%,13.7
Cc1c(Cl)cnc(NC(=O)COC(=O)c2nn(C)c(=O)c3ccccc23)c1Cl,-7.3,11.3%,-1.4%,-29.3%,8.1
CCCCC/C=C\C/C=C\C/C=C\C/C=C\CCCCCC(=O)NCCCC(=O)O,.,4.0%,-6.0%,-4.4%,.
COc1ccc(CCNC(=O)c2ccc(CN3CCC(Cc4ccccc4)CC3)cc2)cc1,18.6,14.7%,7.3%,-5.8%,.
COC(=O)CCC/C=C1/SCC(NC(=O)c2ccccc2)C1=O (configuration not stated),13.9,22.8%[38.3 µM],7.94µM*,25.1µM*,10.7
C/C(=N/NS(C)(=O)=O)c1ccc2ccccc2c1,-102.5*,-4.2%[38.3 µM],8.5%,-11.3%,-0.2
CCN(CCO)c1ncnc2c1sc1nc(C(C)C)c3c(c12)CC(C)(C)OC3,-18.2,?,?,?,?
Cc1[nH]n(-c2ccccc2)c(=O)c1/C=N/NC(=O)C(C)C,.,10.5%,25.1µM*,.,.
O=c1c(O)c(-c2ccccc2)oc2ccc3occc3c12,.,1.9%,?,?,.
COc1ccc(-c2csc3ncn(-c4cccc(C)c4)c(=O)c23)cc1OC,.,8.4%,4.1%,.,.
CCCCNc1oc(-c2ccc(OC)cc2)nc1S(=O)(=O)c1ccccc1,-8.1,29.3%[38.3 µM],22.4µM*,?,3.9
COC(=O)N1CCC2(CCN(Cc3nccs3)CC2)CC1,.,9.4%,7.7%,-1.0%,.
NC(=S)NNC(=S)Nc1ccccc1,.,6.2%,22.4µM*,.,.
COC(=O)CSc1nc2[nH]ncc2c(=O)[nH]1,.,5.9%,-0.2%,.,.
CN(C(=O)COC(=O)CNC(=O)C12CC3CC(CC(C3)C1)C2)C1CCS(=O)(=O)C1 (configuration not stated),-121.5*,-6.4%,-8.3%,-10.0%,.
CCO[C@@H]1OC(C(=O)N2CCN(Cc3ccccc3)CC2)=C[C@H](c2csc3ccccc23)[C@H]1CCCO,.,8.8%,?,.,.
CCC(=O)N1CCN(c2ccc(Cl)cc2NC(=O)Cc2ccc(Cl)cc2)CC1,-82.4*,14.8%[38.3 µM],?,-9.4%,17.0
O=c1oc2ccc3ccccc3c2cc1-c1nnc(Nc2ccc(F)cc2)s1,.,.,.,.,-5.4
SMILES,PNC assembly inh,IMPase Li inh,ALDH1A1 inh,HPGD inh,IMPase cell inh
CCOc1ccccc1CN(CCc1ccc2c(c1)OCO2)Cc1cc(OC)c(OC)cc1OC,.,.,.,.,10.3
C/C(=N\NC(=O)c1ccc(CN2CCOCC2)cc1)c1cccc([N+](=O)[O-])c1,-28.6,8.1%,18.9µM*,-6.0%,-3.6
Cc1noc(C)c1CSc1nnc(-c2ccccc2)n1N,1.8,-1.5%[38.3 µM],10µM*,20µM*,0.7
COC(=O)c1cc2c(C(F)(F)F)nn(C)c2s1,.,.,3.5%,.,.
COc1cc(NC(=S)NC(=O)c2ccccc2F)ccc1NC(=O)c1cccs1,.,4.6%,?,.,.
Cc1ccc(NC(=S)NC2CCN(Cc3ccccc3)CC2)cc1,-119.4*,-3.1%,?,-7.8%,.
Cc1ccc(CS(=O)(=O)Cc2ccc(C(=O)NCc3cccnc3)o2)cc1,22.7,-2.8%[38.3 µM],9.9%,-11.2%,4.8
CCN1/C(=C2\SC(=S)N(Cc3ccccc3)C2=O)Sc2ccccc21,?,3.4%,-1.3%,-14.7%,0.6
COc1ccc(C(=O)CCN2CCN(c3ccccc3F)CC2)cc1,.,10.8%,0.126µM*,.,.
O=C(CSc1nnnn1-c1cccc2c1CCCC2)N1CCCC1,15.2,-1.9%,14.1µM*,-23.6%,-4.8
O=C1Nc2ccc(Br)cc2C1=Nc1ccc(-c2nnc3n2CCCCC3)cc1,?,-1.9%[38.3 µM],-5.1%,3.98µM*,3.3
C=CCNC(=O)c1ccccc1NC(=O)c1ccccc1C,-100.0*,-8.1%,?,-7.9%,-13.8
CC(=O)c1ccccc1NC(=O)CSc1nnc2ccccn12,26.8,-4.4%[38.3 µM],6.9%,-5.4%,-1.0
COC(=O)[C@@]1(Cc2ccc(OC)cc2)[C@@H]2[C@@H](CC(=O)[C@H]2CC(=O)C(=O)N(C)C)CN1C(=O)c1ccccc1,-87.7*,0.6%,17.6%,-4.7%,.
COc1ccc(N=C2NN=C(c3c(C)[nH]c4ccccc34)CS2)cc1,-21.1,10.2%,14.1µM*,-22.8%,.
COc1cccc(Cn2c(=O)c(-c3cccc(C#N)c3)nc3cnc(Nc4ccccc4)nc32)c1,.,-14.5%,-7.3%,-14.0%,.
O=C(NCc1cccs1)C1CCC(CNS(=O)(=O)c2ccccc2)CC1 (configuration not stated),.,3.1%,5.01µM*,.,.
COc1ccc(OCC(=O)Nc2cccc(C(=O)Nc3ccccc3C(=O)O)c2)cc1,?,-5.8%,20µM*,?,.
Cc1cccc2sc(NC(=O)[C@H](C)N3C(=O)C4CC=CCC4C3=O)nc12 (some centres not stated),.,.,14.1µM*,.,.
CCCc1ccc(Oc2cn[nH]c2-c2ccc(O)c(C)c2O)cc1,-0.3,27.6%[38.3 µM],4.9%,17.8µM*,8.7
CS(=O)(=O)c1ccc(CNC(=O)[C@H]2C[C@@H]2[C@H](NP(=O)(c2ccccc2)c2ccccc2)c2ccccc2)cc1,.,-5.8%,7.9%,-3.5%,.
CC(=O)Nc1cccc(NC(=O)c2cc(-c3cccnc3)nc3ccc(Cl)cc23)c1,.,11.6%,-0.5%,.,.
c1ccc(SCc2nc3ccccc3[nH]2)cc1,11.8,-0.6%[38.3 µM],6.2%,-2.4%,-5.4
CCCCNC(=O)c1ccc2c(c1)ncn2C1CCCCC1,1.8,0.2%,-3.3%,22.4µM*,-2.3
